Compound activity (PubChem BioAssay)
This is a sample that favours compounds with a hit; in the whole collection about 3.7% have one here.
miR-21 act: qHTS Assay for Modulators of miRNAs and/orActivators of miR-21; HeLa miR-21 FLuc reporter, luciferase, 48 h; Potency, µM (series often up to 38.3 µM), inactives show top-dose activity change, positive = activation, usual class: activators; 340,000 tested, under 10 active; AID 2288, 2010;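 further: % of control where 0% means no effect; miR-21 action dims this reporter so a rising signal means less miR-21 action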
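HeLa cells endogenously expressing miR-21, stably carrying CMV-driven firefly luciferase with a downstream miR-21 binding site, 2000 cells/well. Titrations up to approximately 40 uM, 48 hours; luciferase luminescence read.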
ClpP mod: qHTS Assay for Activators of ClpP; ATP-dependent Clp protease proteolytic subunit (Bacillus subtilis (strain 168)), P80244; Potency, µM (doses to about 57.5 µM), inactives show at the top dose activity change, negative = active; purified B. subtilis ClpP, FRET peptide cleavage, 20 min; 1.9% of 340,000 active; AID 651965, 2013; active means well fitted falling curve with a large enough effect; inconclusive means small, poorly fitted or top-dose-only effect; inactive means no such curve, though single readings can be large or run the other way; further: potency means the concentration at half of the fitted maximal effect; the source files actives as falling curves though it sought activators and does not explain the sign; nearly all actives have a fitted effect of over 65% in size
Target sequence (P80244 whole entry, looked up): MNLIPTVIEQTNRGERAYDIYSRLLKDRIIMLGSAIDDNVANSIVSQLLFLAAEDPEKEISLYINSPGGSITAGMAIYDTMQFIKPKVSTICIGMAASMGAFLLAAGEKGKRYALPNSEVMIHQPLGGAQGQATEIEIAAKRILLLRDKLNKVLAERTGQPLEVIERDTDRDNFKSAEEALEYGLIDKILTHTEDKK
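Buffer: 100 mM Tris/HCl pH8, 100 mM KCl, 0.05% low protease BSA, 2.5% glycerol, 0.01% Tween-20. ClpP 10 microg/mL final; 20 min RT; delta FRET normalized to ADEP and DMSO controls.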
Nrf2 ARE act: qHTS of Nrf2 Activators; AREc32 ARE-luciferase reporter (MCF7-derived line), luminescence, 24 h; Potency, µM (titrated, usually from 46.1 µM), for the others: top-dose activation, actives largely listed as activators; 0.31% of 410,000 active; further: potency means the concentration at half of the fitted maximal effect; % of control where 0% means no effect; nearly all actives have a fitted effect of over 65% in size
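AREc32_Fluc, 1000 cells/well, OPTI-MEM + 5% FBS, o/n 37 deg C 5% CO2; 23 nL cpd by pin tool, 24 hr; Steady-Glo 30 min RT, luminescence.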
Nrf2 block: Nrf2 qHTS screen for inhibitors; A549 ARE-Fluc reporter, luciferase luminescence, 18-24 h; Potency, µM (doses to about 46 µM), inactives show at the top dose activity change, negative = inhibition, hits mostly inhibitors; 2.1% of 360,000 active; AID 504444, 2011; further: potency means the concentration at half of the fitted maximal effect; on the % scale 0 is the no-effect control and ±100 the full control effect; nearly all actives have a fitted effect of over 60% in size
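Nrf2 function is reported as luminescence of an ARE-controlled luciferase in A549 cells. Compounds were tested at several concentrations, and a CellTiter-Fluor read on the same wells flagged cytotoxicity.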
IL2 activator: qHTS of IL-2 Activators; activation, % (series mostly up to about 46 µM); 0.065% of 360,000 active; IL-2 activation reporter assay, cell-based qHTS; stimulated with anti-CD3/CD4/CD28 beads; in transgenic mouse T cells; in the data active means activation above about 50%; inconclusive means mostly about 30% to 49%; further: 0% is about no effect
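Quantitative HTS in unstimulated transgenic mouse T cells, with memory T cells as non-tolerant control and PMA/ionomycin as tolerance-bypass control. Compound pretreatment lasted 60 minutes before 18 h bead stimulation; EGFP/DsRed fluorescence read.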
A549 tox-1: Nrf2 qHTS screen for inhibitors: counterscreen for cytotoxicity; A549 ARE-Fluc cells, CellTiter-Fluor viability, 18-24 h; Potency, µM (highest dose often 46 µM), inactives show at the highest dose activity change, negative = cytotoxicity, most hits filed as inhibitors; 0.16% of 390,000 active; further: potency means the concentration at half of the fitted maximal effect; on the % scale 0 is the no-effect control and ±100 the full control effect
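A549 ARE_Fluc cells in 5% FBS OPTI-MEM were exposed to compounds in concentration-response for 18-24 h at 37 deg C. Viability was read by CellTiter-Fluor fluorescence (Ex 405/Em 525) after 30 min, before the luciferase read.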
FLuc counter 3: Nrf2 qHTS screen for inhibitors: Purified Fluc Biochemical Counterscreen for Hit Validation; AID 720522, 2013; Potency, µM (highest dose often 57.5 µM), for inactives: at the top dose activity change, negative = inhibition, hits mostly inhibitors; purified firefly luciferase, luminescence inhibition; shares compounds with Nrf2 block; 4% of 1,400 active; further: potency means the concentration at half of the fitted maximal effect; on the % scale 0 is the no-effect control and ±100 the full control effect; nearly all actives have a fitted effect of over 65% in size
A549 tox-2: Nrf2 qHTS screen for inhibitors: A549 ARE-Fluc Cytotoxicity Counterscreen for Hit Validation; shares compounds with Nrf2 block; A549 ARE-Fluc cells, cytotoxicity counterscreen; Potency, µM (titrated, usually from 46.1 µM), for the others: at the top dose activity change, negative = cytotoxicity, actives largely listed as inhibitors; 2% of 1,400 active; AID 720523, 2013;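 further: potency means the concentration at half of the fitted maximal effect; cells exposed to compounds for 18 to 24 hours; on the % scale 0 is the no-effect control and ±100 the full control effect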
ARE-Fluc inh: Nrf2 qHTS screen for inhibitors: Nrf2 A549 ARE-Fluc Confirmation Assay for Hit Validation | Potency, µM (series often up to 46.1 µM), without a hit: at the highest dose activity change, negative = inhibition, most hits filed as inhibitors | A549 ARE-firefly luciferase reporter, luminescence | shares compounds with Nrf2 block | AID 720524, 2013 | 74% of 1,400 active; further: potency means the concentration at half of the fitted maximal effect; on the % scale 0 is the no-effect control and ±100 the full control effect; nearly all actives have a fitted effect of over 65% in size
Numbers without * were called inactive; ? = inconclusive; . = no result given; [ ] = dose if it differs, or a comment. Unless noted, the call rests on the fitted dose curve; in most records, active means well fitted curve in the direction sought with a large enough effect; inconclusive means small, poorly fitted or top-dose-only effect, or another doubt; inactive means no such curve, though single readings can be large; an effect the other way counts as inactive or inconclusive.

SMILES	miR-21 act	ClpP mod	Nrf2 ARE act	Nrf2 block	IL2 activator	A549 tox-1	FLuc counter 3	A549 tox-2	ARE-Fluc inh
COc1cc(NC(=O)c2cccc(COCC(F)(F)C(F)F)c2)cc(OC)c1OC	4%	3%	0%[9.22 µM]	9.2µM*	0	2%	-7%	0%	-11%
CCOc1cc(C)c(Cl)cc1S(=O)(=O)NCc1ccco1	-2%	-1%	4%	.	0	14%	.	.	.
CC[N+](C)(CC)CCOC(=O)C(O)(c1ccccc1)C1CCCCC1 (stereo unspecified)	-5%	2%	-1%	7.3µM*	0	-4%	-1%	9.2µM*	?
CC(C)C(=O)Nc1ccc2nc(SCCOc3ccccc3)sc2c1	-15%	-2%	-1%	?	.	0%	.	.	.
CCN(CC)C(=O)c1ccc2nc3ccccc3nc2c1	-52%	0%	2%	1.5µM*	0	?	?	?	.
CCOC(=O)c1ccc(CN(Cc2ccc(Cl)cc2Cl)S(=O)(=O)c2ccc(F)c(C)c2)cc1	0%	0%	2%	.	.	-4%	.	.	.
CC(=O)c1c(C)n(CC(=O)NCc2ccc3c(c2)OCO3)c2ccccc12	16%	1%	1%	5.8µM*	-1	-5%	1%	11%	?
COc1ccc(CCNC(=O)c2cc(Nc3ccccc3)nc3ccccc23)cc1OC	26%	-8%	12%	.	.	-17%	.	.	.
O=C(Cn1cnc2ccccc21)Nc1ccc(SC(F)F)cc1	10%	.	5%	4.1µM*	-1	-17%	-20%	-1%	?
CC12CCC(=O)C=C1CCC1C2C(O)CC2(C)C1CCC2(O)C(=O)COC(=O)COCC(=O)O (stereo unspecified)	.	.	2%	0.29µM*	-1	-6%	2%	-12%	0.073µM*
CC(C)Oc1ccccc1NC(=O)CSc1nc2ccccc2c(=O)n1C	23%	2%	3%	?	0	0%	.	.	.
COc1ccc(C(=O)Nc2ccc(Cl)c(S(=O)(=O)Nc3ccccc3OC)c2)cc1	?	-6%	0%	7.3µM*	0	-12%	?	-10%	9.2µM*
O=C(Nc1nccs1)[C@@H]1CC=C[C@@H]2CCN(C3CCCCC3)C(=O)[C@@H]21	.	-2%	.	.	.	.	.	.	.
CCOc1ccccc1NC(=O)Cn1c(=O)n(CCC(=O)NCc2ccc3c(c2)OCO3)c(=O)c2ccccc21	-8%	0%	0%	?	.	-19%	.	.	.
Cc1ccc(NC(=O)c2ccc(=O)[nH]n2)cc1S(=O)(=O)Nc1ccccc1Cl	.	6%	0%	-4%	0	-2%	.	.	.
CCSc1nc(-c2ccco2)ccc1C#N	-5%	?	?	24%	2	-11%	.	.	.
CCOc1ccc(Oc2ccccc2NC(=O)CSCC(=O)Nc2cc(C)on2)cc1	.	-3%	2%	9.2µM*	1	-19%	-2%	-7%	7.3µM*
COCCNC(=O)C(=O)Nc1c2c(nn1-c1ccccc1)CS(=O)(=O)C2	0%	-2%	-1%	.	.	11%	.	.	.
